In ChEMBL document CHEMBL3433997, “St. Jude Leishmania screening dataset” (2016):

target: Glucose transporter (Leishmania mexicana) (UniProt O61059); assay: ST_JUDE_LEISH: Cytotoxicity at 2uM final concentration against transgenic Leishmania Mexicana promastigotes LmGT2 that are glucose transport deficient and complemented with the L. Mexicana glucose transporter 2. Activity is measured by DNA content using SYBR green in vitro; type: functional

| Structure (SMILES) | inhibition [%] |
| --- | --- |
| CCCCC(=O)Nc1nc2ccc([N+](=O)[O-])cc2s1 | -0.58 |
| CC(NC(=O)c1cc(-c2ccccc2)nc2c1cnn2C(C)C)C1CC1 (stereo not given) | 0.29 |
| CC(Cc1ccc(NC(=O)c2ccc(CNCCc3ccccc3)cc2)cc1)NCCc1cccc(Cl)c1 (stereo not given) | 4.52 |
| O=C(Nc1ccc(S(=O)(=O)NCCCN2CCOCC2)cc1)c1cc(-c2ccccc2)[nH]n1 | 5.52 |
| COc1ccc(C2CCN(CCCCNC(=O)c3ccc(NC(=O)c4ccc(Cl)cc4)cc3)C2)c(OC)c1 (stereo not given) | 0.7 |
| CCOc1ccc2[nH]c(C)cc(=NN=Cc3ccncc3)c2c1 | -2.05 |
| Cc1[nH]c(C)c(-c2ccc(-c3ccc(C(F)(F)F)cc3C(F)(F)F)nc2)c(=O)c1Br | 0.14 |
| Cc1ccc(-c2ccn(Cc3cccc(OCc4ccccc4)c3)n2)cn1.Cc1ccc(-c2ccnn2Cc2cccc(OCc3ccccc3)c2)cn1 | -0.57 |
| Cc1cccc(CNc2nc(C)cc(NCCC(=O)NCCOc3ccccc3)n2)c1 | -0.13 |
| N#Cc1ccc(-c2ccc(C(=O)NC3CCN(CCN4CCc5c(cccc5C(F)(F)F)C4)CC3)cc2)cc1 | 1.46 |
| CCOC(=O)COc1cccc(CNc2ccc3nc(N)nc(N)c3c2)c1 | 1.48 |
| CN1CCN(CCCN(Cc2ccc(-c3cccc(CNC4CCCC4)c3)cc2)C(=O)Nc2ccccc2)CC1 | 5.53 |
| CN(C)CCOc1ccc2c(c1)OC(C)(C)C=C2c1cccc2ccccc12 | 3.75 |
| COc1ccc2nccc([C@@H](O)CN3CCC(NCC(=O)Nc4cc(F)cc(F)c4)CC3)c2n1 | 58.1 |
| COc1ccc(CN2CCCC(C(=O)c3ccc(C(F)(F)F)cc3)C2)c(O)c1 (stereo not given) | 3.56 |
| CCOC(=O)c1ccc(NC(=O)Nc2ccc(-c3ccc(-c4nc5cccc(C)c5[nH]4)s3)cc2)cc1 | 0.88 |
| Fc1ccc(COc2ccc(Nc3ncnc4ccc(I)cc34)cc2Cl)cc1 | 1.83 |
| COc1cccc2sc(N3CCN(C(=O)c4ccc([N+](=O)[O-])o4)CC3)nc12 | 4.81 |
| CN(C)CCCOc1ccc(-c2nc(-c3ccc4c(c3)CCC4=NO)c(-c3ccncc3)[nH]2)cc1 | 1.24 |
| CCOC(=O)c1ccc(NC(=O)N[C@@H](Cc2ccc(O)cc2)C(=O)NC2CCN(Cc3ccc4c(c3)OCO4)CC2)cc1 | 0.58 |

| Structure (SMILES) | inhibition [%] |
| --- | --- |
| COc1ccc(-c2cc(C(=O)Nc3ccc4[nH]c(-c5ccccc5)nc4c3)[nH]n2)cc1 | 14.1 |
| CC(C)Cc1nc(N2CCOCC2)c2nnn(Cc3ccccc3)c2n1 | 1.84 |
| O=C(/C=C/c1ccc(Cl)c(Cl)c1)NCCCCCCN1CCCN(C(=O)Nc2ccc(Cl)c(C(F)(F)F)c2)CC1 | -1.22 |
| COc1cc(OC)cc(C(=O)Nc2ccc(Nc3nc(C)cc(N(C)C)n3)cc2)c1 | 6.54 |
| O=C(Nc1ccc(OC(F)(F)F)cc1)NC1CCN(c2ccnc3ccccc23)CC1 | -1.28 |
| O=C(c1cccc(-c2cccc(-c3nc4cc(F)ccc4[nH]3)c2)c1)N1CCCCC1CN1CCC(O)C1 (stereo not given) | 0.51 |
| O=[N+]([O-])c1ccc2c(c1)c1ccccc1n2Cc1ccccc1O | -2.69 |
| COc1ccc(C=NN=c2c3ccccc3[nH]c3ccccc23)c2ccccc12 | 5.05 |
| CCCC(C)n1ccc2c3c(N)nc(N)nc3ccc21 (stereo not given) | 29.7 |
| CN1CCN(Cc2nc(-c3ccc4c(Nc5ccc(F)c(O)c5)ccnc4c3)cs2)CC1 | 0.94 |
| Cc1cnc2cc3c(cc2c1N1CCN(C)CC1)NCC3 | -1.24 |
| N#Cc1ccc(-c2ccc(C(=O)NC3CCN(CCN4CCC(c5cn(CCOC6CCCCO6)c6ccccc56)CC4)CC3)cc2)cc1 (stereo not given) | 21.2 |
| Cc1nc(C)c(CC(=O)Nc2ccc(-c3cccc(-c4nc5cccc(C)c5[nH]4)c3)cc2)s1 | 4.14 |
| c1ccc(-c2cc(NCCCCNc3cc(-c4ccccc4)nc4ccccc34)c3ccccc3n2)cc1 | 6.81 |
| Cc1c(C(=O)Nc2cc(Sc3ccc(F)cc3)cc([N+](=O)[O-])c2)sc2ncn(Cc3ccccc3F)c(=O)c12 | 8.4 |
| COCCN1CCN(Cc2ccc(-c3ccc(-c4nc5cccc(C)c5[nH]4)s3)cc2)CC1 | 4.87 |
| CCNc1cc(C(=O)N[C@@H](Cc2ccccc2)[C@H](O)CNCCC(C)c2ccccc2)cc(N2CCCC2=O)c1 (stereo not given in full) | 1.33 |
| O=C(NC1CCC(N2CCC(Cc3ccc(F)cc3)CC2)CC1)c1cc2ccccc2[nH]1 (stereo not given) | 0.47 |
| CS(=O)(=O)c1ccc(-c2cnc(N)c(-c3ccc(O)cc3)c2)cc1 | 1.48 |
| CCNc1cc(C(=O)N[C@@H](Cc2ccccc2)[C@H](O)CN[C@H](C)C(C)(C)C)cc(N2CCCCS2(=O)=O)c1 | 2.33 |
